From PubChem BioAssay (NCI)
“And” between values parts separate entries of the source, which are not always exact repeats. Identical values can stand only once. This is part of a sample that, as a whole, favours compounds with a hit. Of some 83,000 tested, about 20% had one in any assay.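 Plates (96-well) were seeded with cells, treated with compound at one concentration, and incubated for 48 hours before percent growth was determined.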 The source made the active and inactive calls. Rule for the calls: active = growth percent below 10; inactive = the rest.

What was measured:
Test in all cases: NCI-60 one-dose screen, 48 h (100 = growth as untreated, 0 = no growth, -100 = all killed)
HCT-15 colon = test system: HCT-15 colon
HT29 colon = test system: HT29 colon
SNB-75 CNS = test system: SNB-75 CNS
SNB-19 CNS = test system: SNB-19 CNS
U251 CNS = test system: U251 CNS
PC-3 prostate = test system: PC-3 prostate
SK-MEL-5 melanoma = test system: SK-MEL-5 melanoma
UACC-62 melanoma = test system: UACC-62 melanoma
LOX IMVI melanoma = test system: LOX IMVI melanoma
SK-MEL-28 melanoma = test system: SK-MEL-28 melanoma

Measured: growth

Cc1ccc(NCSc2ccc(Cl)cc2)cc1
inactive: HCT-15 colon; 10 µM unless noted 77.1% and 90.7% | HT29 colon; 10 µM unless noted 79.4% and 75.7% | SNB-75 CNS; 10 µM unless noted 86% and 91.7% | SNB-19 CNS; 10 µM unless noted 89.3% and 90% | U251 CNS; 10 µM unless noted 71.4% and 79.1% | PC-3 prostate; 10 µM unless noted 66.8% and 62.3% | SK-MEL-5 melanoma; 10 µM unless noted 86.5% and 102% | UACC-62 melanoma; 10 µM unless noted 82.3% and 85% | LOX IMVI melanoma; 10 µM unless noted 88.6% and 95.2% | SK-MEL-28 melanoma; 10 µM unless noted 86.9% and 94.3%

Nc1cc2c(cc1N)-c1ccccc1C2
inactive: HCT-15 colon; 10 µM unless noted 85.9% and 94.3% | HT29 colon; 10 µM unless noted 96.6% and 105% | SNB-75 CNS; 10 µM unless noted 71.4% and 91.6% | SNB-19 CNS; 10 µM unless noted 97.7% and 115% | U251 CNS; 10 µM unless noted 89.9% and 89.5% | PC-3 prostate; 10 µM unless noted 85% and 105% | SK-MEL-5 melanoma; 10 µM unless noted 95.7% and 97.1% | UACC-62 melanoma; 10 µM unless noted 85.3% and 109% | LOX IMVI melanoma; 10 µM unless noted 97.5% and 93.3% | SK-MEL-28 melanoma; 10 µM unless noted 115% and 116%

CC1(C)OB(c2ccc(Cn3cc(F)c(=O)[nH]c3=O)cc2)OC1(C)C
inactive: HCT-15 colon; 10 µM 101% | HCT-15 colon; 50 µM 68.1% | HT29 colon; 10 µM 112% | HT29 colon; 50 µM 24.3% | SNB-19 CNS; 10 µM 103% | SNB-19 CNS; 50 µM 70.6% | U251 CNS; 10 µM 105% | U251 CNS; 50 µM 82.6% | PC-3 prostate; 10 µM 101% | PC-3 prostate; 50 µM 55.4% | SK-MEL-5 melanoma; 10 µM 98.4% | SK-MEL-5 melanoma; 50 µM 38.8% | LOX IMVI melanoma; 10 µM 98.2% | LOX IMVI melanoma; 50 µM 52.6% | SK-MEL-28 melanoma; 10 µM unless noted 99.4%

NCCSC(C[N+](=O)[O-])c1ccccc1Cl (centres undefined)
inactive: HCT-15 colon; 10 µM unless noted 22.4% | HT29 colon; 10 µM unless noted 36% | SNB-75 CNS; 10 µM unless noted 105% | SNB-19 CNS; 10 µM unless noted 102% | U251 CNS; 10 µM unless noted 77.6% | PC-3 prostate; 10 µM unless noted 68.1% | SK-MEL-5 melanoma; 10 µM unless noted 85.1% | UACC-62 melanoma; 10 µM unless noted 92.6% | LOX IMVI melanoma; 10 µM unless noted 31.4%
active: SK-MEL-28 melanoma; 10 µM unless noted -20.5%

Cc1[nH]c(-c2nc3ccccc3[nH]2)c(C)c1C(=O)NC(C)C1CCCCC1 (centres undefined)
inactive: HCT-15 colon; 10 µM 69% | HT29 colon; 10 µM 94.8% | SNB-75 CNS; 10 µM 79.6% | SNB-19 CNS; 10 µM 86.6% | U251 CNS; 10 µM 96.7% | PC-3 prostate; 10 µM 78.5% | SK-MEL-5 melanoma; 10 µM 80.2% | UACC-62 melanoma; 10 µM 78.1% | LOX IMVI melanoma; 10 µM unless noted 84.7% | SK-MEL-28 melanoma; 10 µM 89.2%
active: HCT-15 colon; 100 µM -80.6% | HT29 colon; 100 µM -38.4% | SNB-75 CNS; 100 µM -98.9% | SNB-19 CNS; 100 µM -94.7% | U251 CNS; 100 µM -64.5% | PC-3 prostate; 100 µM -58.3% | SK-MEL-5 melanoma; 100 µM -99.6% | UACC-62 melanoma; 100 µM -96.5% | SK-MEL-28 melanoma; 100 µM -94.9%

CCOc1ccc2c(S(=O)(=O)O)cccc2c1[N+](=O)[O-]
inactive: HCT-15 colon; 10 µM unless noted 103% and 108% | HT29 colon; 10 µM unless noted 105% and 117% | SNB-75 CNS; 10 µM unless noted 85.7% and 93.8% | SNB-19 CNS; 10 µM unless noted 108% and 112% | U251 CNS; 10 µM unless noted 101% and 99.9% | PC-3 prostate; 10 µM unless noted 93.4% and 87.4% | SK-MEL-5 melanoma; 10 µM unless noted 108% | UACC-62 melanoma; 10 µM unless noted 101% and 110% | LOX IMVI melanoma; 10 µM unless noted 105% and 102% | SK-MEL-28 melanoma; 10 µM unless noted 113% and 118%

CC(O)(CC(=O)CC(=O)c1ccccc1)c1ccccc1 (centres undefined)
inactive: HCT-15 colon; 10 µM unless noted 70.2% and 69.4% | HT29 colon; 10 µM unless noted 105% and 111% | SNB-75 CNS; 10 µM unless noted 92.5% and 126% | SNB-19 CNS; 10 µM unless noted 95.8% and 99.9% | U251 CNS; 10 µM unless noted 89.2% and 84.3% | PC-3 prostate; 10 µM unless noted 80.9% | SK-MEL-5 melanoma; 10 µM unless noted 98.6% and 93.6% | UACC-62 melanoma; 10 µM unless noted 101% and 87.9% | LOX IMVI melanoma; 10 µM unless noted 110% and 82.3% | SK-MEL-28 melanoma; 10 µM unless noted 99.4% and 123%
